The record followed here is PubChem BioAssay.

For this assay, the target named is Streptavidin (Streptomyces avidinii) (UniProt P22629). Briefly: compounds binding control protein streptavidin – biophysical, small-molecule microarray, 635/667 nm fluorescence, artefact control for SMM compound annotation, primary screen (AID 1147).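 Note: signal reflects streptavidin binding to arrayed compounds as a control protein.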 Conditions: higher = more signal.
Sequence of Streptavidin (Streptomyces avidinii) (P22629 whole entry, looked up): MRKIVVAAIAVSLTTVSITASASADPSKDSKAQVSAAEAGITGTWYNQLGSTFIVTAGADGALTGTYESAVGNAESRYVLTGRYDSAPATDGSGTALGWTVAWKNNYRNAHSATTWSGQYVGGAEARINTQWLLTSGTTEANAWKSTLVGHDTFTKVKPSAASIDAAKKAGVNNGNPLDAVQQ
Regarding `C=CCC(OC(C)=O)[C@@H]1[C@@H](N(Cc2cccc3ccccc23)C(=O)c2cccc3ccccc23)c2cc(OCCCO)ccc2N1C(=O)c1ccc2ccccc2n1` (stereo partly specified), the composite z-score is 0.193. As to `COc1ccc(C(O)C2C=CC3C(=O)NC(=O)C3N2Nc2ccccn2)cc1OCc1ccccc1` (stereo unspecified), the composite z-score is 0.428.

In turn, `CCCN1C(=O)[C@@]2(CCC(=O)OC(C)(C)C)N=C(c3ccc(OCCCO)cc3)O[C@H]2c2ccccc21` showed a composite z-score of 0.0808. In turn, `COc1cccc(C(=O)O[C@H]2CC[C@]3(C)C4=C(CCC3C2(C)C)[C@]2(C)CC[C@H]([C@H](C)CCCC(C)C)[C@@]2(C)CC4)c1` (stereo partly specified) displayed a composite z-score of 0.184. `COc1cc2c(cc1OC)CN(C(=O)[C@@H]1[C@H]3C(=O)O[C@H](c4ccccc4)[C@H](c4ccccc4)N3[C@H](c3ccccc3OCCO)[C@@]13C(=O)Nc1ccc(C#CCNC(N)=O)cc13)CC2` registered a composite z-score of 0.684. Take `CN(C)CCCCNC(=O)[C@H]1C[C@H]2C(=O)N[C@@H](Cc3ccccc3)C(=O)N2[C@H]1c1ccc(O)cc1`: the composite z-score was found to be 1.34. Take `COc1ccc(CCN2C(=O)[C@@]3(Cc4ccccc42)c2ccccc2C(=O)N(Cc2ccccc2Cl)[C@H]3c2ccc(CO)cc2)cc1`: the composite z-score was -0.343. Take `CCCCCCCCCCC(O)C1C=CC2C(=O)N(Cc3ccccc3)C(=O)C2N1n1cnnc1` (stereo unspecified): the composite z-score came to 0.744.

In turn, `COCCOC(=O)N1C(=O)[C@@]2(c3cc(C#CCC(C(=O)OC)C(=O)OC)ccc31)[C@H](C(=O)N1CCN(c3ncccn3)CC1)[C@H]1C(=O)O[C@H](c3ccccc3)[C@H](c3ccccc3)N1[C@@H]2c1ccc(OCCO)cc1` showed a composite z-score of 0.392. Then `C=C(COC)C(=O)CC[C@@H](OC(=O)c1cccnc1)c1ccc(CO)o1`, with -0.022; and `C=C[C@@H](COC(C)=O)N(Cc1ccc([N+](=O)[O-])cc1)S(=O)(=O)c1ccc(Br)cc1`, with 0.861; and `O=C1O[C@@H](c2ccccc2)[C@@H](c2ccccc2)N2[C@@H](c3ccc(O)cc3)[C@]3(C(=O)Nc4ccc(C#CC5(O)CCCCCC5)cc43)[C@@H](C(=O)N3CCCCCCC3)[C@H]12`, with 3.13. `COC(=O)C[C@@H]1C[C@H](C)[C@]2(O1)C(=O)N(Cc1ccccc1)c1ccc(NC(C)=O)cc12`: the composite z-score is -0.101. Take `CC(C)(C)N1CC=CC23O[C@@H]4C=CCOC(=O)[C@@H]4[C@H]2C(=O)N(CCCCCO)[C@@H]3C1=O` (stereo partly specified): the composite z-score is -1.41. Next, `C=CCN1C(=O)[C@]2(O[C@H](CCO)[C@@H]([Si](C)(C)c3ccc(OC)cc3)[C@@H]2C)c2cc(NC(=O)[C@H](C)O)ccc21`: 0.553. As to `C=CC(=C)C1=CCO[C@@H]1[C@H]1CCCN1S(=O)(=O)c1ccccc1[N+](=O)[O-]`, the composite z-score was found to be 0.909.

For `COc1ccc(NN2C(C(O)c3ccc(OC)c(OCc4ccccc4)c3)C=CC3C(=O)N(C4CCCCC4)C(=O)C32)cc1` (stereo unspecified), the composite z-score came to 1.19. With `[N-]=[N+]=NCc1ccccc1[C@@H]1OC(c2ccc(OCCCO)cc2)=N[C@]1(Cc1ccccc1)C(=O)N1CCCCC1`, the composite z-score worked out at 0.466. In turn, `CC(C)(C)N1CC=CC23O[C@@H]4/C=C\CCCOC(=O)C4[C@H]2C(=O)N(CCO)[C@@H]3C1=O` (stereo partly specified) returned a composite z-score of -0.801. `O=C1O[C@H](c2ccccc2)[C@H](c2ccccc2)N2[C@H]1[C@@H](C(=O)O)[C@]1(C(=O)Nc3ccc(C#CC4=CCCCC4)cc31)[C@H]2c1ccc(OCCO)cc1` showed a composite z-score of 1.22.

On to `COC(=O)C[C@H]1O[C@]2(C(=O)N(Cc3ccccc3)c3ccc(NC(C)=O)cc32)[C@@H](C)[C@@H]1[Si](C)(C)c1ccc(OC)cc1`, for which the composite z-score came to 0.174. Take `CC(C)CNC(=O)[C@@H]1c2ccccc2C(=O)N(Cc2cc(C(F)(F)F)cc(C(F)(F)F)c2)[C@H]1c1ccc(CO)cc1`: the composite z-score is -0.674. The compound `COc1ccccc1CN1C(=O)c2ccccc2[C@@H](C(=O)NCCN2CCOCC2)[C@@H]1c1ccc(CO)cc1` gave a composite z-score of 0.156. Regarding `NCCCCCCNC(=O)[C@H]1C[C@H]2C(=O)NCC(=O)N2[C@H]1c1cccc(OCCO)c1`, the composite z-score came out at 0.485. Then `COCCOC(=O)N1C(=O)[C@@]2(c3ccccc31)[C@H](C(=O)NC[C@H](O)c1ccccc1)[C@H]1C(=O)O[C@H](c3ccccc3)[C@H](c3ccccc3)N1[C@@H]2c1ccc(OCCO)cc1`, with 0.168; and `CC(C)N1CC=CC23O[C@@H]4C=CCOC(=O)[C@@H]4[C@H]2C(=O)N(CCO)[C@@H]3C1=O` (stereo partly specified), with -1.05; and `COC(=O)[C@@]1(Cc2ccccc2)[C@H]2c3cc(C(=O)N4CCCC4)n(C)c3C[C@H]2CN1C(=O)c1ccccc1`, with 1.64. `O=C1[C@]2(CO)C=C(Br)[C@@H](C[C@@H]2c2ccccc2)[C@@]12CO2` gave a composite z-score of 1.26. The compound `CCCCC(O)C1C=CC2C(=O)N(C3CCCCC3)C(=O)C2N1Nc1ccc(OC)cc1` (stereo unspecified) yielded a composite z-score of 1.54. As for `COc1ccc(C(O)C2C=CC3C(=O)N(c4ccccc4)C(=O)C3N2Nc2ccc([N+](=O)[O-])cc2)cc1OCc1ccccc1` (stereo unspecified), the composite z-score stood at 0.935. Compound `Cc1ccc(S[C@]2(C(=O)NCc3ccccc3)CC(=O)N(Cc3ccccc3)[C@@H]2c2ccc(CO)cc2)cc1` registered a composite z-score of -0.926. Turning to `C=C(COC)/C(=C/C[C@H](OC(=O)c1ccncc1)c1cccc(OCCO)c1)c1cc(C(=O)OC)ccc1OC`, the composite z-score was -0.258.

`COC(=O)[C@@]1(Cc2ccccc2)[C@H]2c3cc(C(=O)N(C)C)n(Cc4cc(C)n(C)n4)c3C[C@H]2CN1C(=O)c1ccccc1` gave a composite z-score of 1.63. As to `COC(=O)[C@@]1(Cc2ccccc2N=[N+]=[N-])COC(c2ccc(OCCCO)cc2)=N1`, the composite z-score amounted to 0.175.

With `CN1CCC(CCCO)=CC1c1ccc(CN2CCCC2)cc1` (stereo unspecified), the composite z-score worked out at 0.825. Consider `CC(=CC1CCCCC1)[C@@H](NC(=O)c1ccc(C(F)(F)F)cc1)c1ccc(-c2ccccc2)cc1`, for which the composite z-score turned out to be 1.03.
